Cycloheximide cs = counter-screen for Shiga toxin inhibitors: cycloheximide protein synthesis inhibition; cell reporter, cycloheximide protein synthesis inhibition counterscreen; 300,000 compounds, 12% hits; max response, %; in the data active = max response mostly above about 13%, no sharp cut-off; inactive = mostly below about 14%; also: read at 38.3 µM for the half of the compounds with a filed dose; 0% is about no effect
Pf growth 48h = P. falciparum growth inhibition at 48 hours (one generation) | 310,000 compounds, 5.9% hits | AID 504832 | P. falciparum luciferase growth in erythrocytes, 48 h | Potency, µM (doses to about 28.7 µM), for inactives: at the highest dose activity change, negative = inhibition, hits mostly inhibitors; also: potency is read from the fitted curve at half-maximal effect; % is scaled to controls: 0 for no effect and ±100 for the full control effect
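Erythrocytes infected with P. falciparum carrying an integrated firefly luciferase reporter (2% hematocrit, 0.1% parasitemia final) were exposed to compounds in RPMI 1640 with 0.5% Albumax at 37 C, 5% CO2. Growth inhibition was scored as reduced luminescence.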
Shiga toxin inh = inhibitors of Shiga toxin in Vero cells; Vero cells, Shiga toxin protein synthesis inhibition reporter; 290,000 compounds, 9.2% hits; AID 2315; inhibition, % at 38.7 µM; in the data active = inhibition mostly above about 28%, no sharp cut-off; inactive = mostly below about 43%; also: 0% is about no effect
Pf growth 96h = P. falciparum growth inhibition at 96 hours | Potency, µM (titrated, usually from 28.7 µM), inactives show at the top dose activity change, negative = inhibition, usual class: inhibitors | P. falciparum luciferase reporter growth, 96 h | 320,000 compounds, 6.9% hits | AID 504834; also: potency is read from the fitted curve at half-maximal effect; % is scaled to controls: 0 for no effect and ±100 for the full control effect
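Luminescence readout: decreased luciferase signal marks inhibited growth of reporter-expressing P. falciparum in infected red cells (2% hematocrit, 0.05% parasitemia final), exposed to compound two generations (96 h, 37 C, 5% CO2).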
Active calls of the source: *; ? = inconclusive; · = not tested or not shown. Sampled rows, rich in hits. Any-hit rate of the full collection: about 21%. Unless noted, calls follow the shape of the dose curve; as a rule, active = well fitted inhibition curve with a large enough effect; inconclusive = small, poorly fitted or top-dose-only effect, or another doubt; inactive = no such curve, though single readings can be large or run the other way.

SMILES | Cycloheximide cs | Pf growth 48h | Shiga toxin inh | Pf growth 96h
Cc1ccccc1OCc1nc(-c2ccc(NC(=O)c3cccs3)cc2)no1 | 49.8* | ? | 154.2* | ?
CCCCCCCC(=O)NNC(=O)Cc1ccccc1 | 6.6 | 26.4% | -1.8 | 53.9%
Cc1cccc(NC(=O)C2CCN(S(=O)(=O)c3c(C)nn(C)c3C)CC2)n1 | -0.5 | 9.0% | -13.0 | ?
O=C(OCC(=O)C12CC3CC(CC(C3)C1)C2)c1cnccn1 | 6.8 | 12.6% | -30.8 | 26.2%
O=C(NCCN1CCN(c2ccccc2)CC1)C1CCN(S(=O)(=O)c2cccc3nsnc23)CC1 | -1.8 | 12.1% | 5.8 | -14.0%
CCCc1cc(C(=O)N2CCN(c3ccc(C(F)(F)F)cn3)CC2)sc1C | -1.4 | 0.7% | 3.6 | 20.5%
COc1ccc2c(c1)C=C([C@@H]1C[C@H]3CN(c4ccccc4)C(=O)[C@]34CCCN14)CO2 | -1.2 | 1.47µM* | 1.5 | ?
O=C(C1=NN[C@@H]2C(=O)N(Cc3ccccc3)C(=O)[C@H]12)c1ccc([N+](=O)[O-])cc1 | -2.2 | 5.7% | 1.3 | ?
COc1cc(C(=O)NC(=S)N(CCc2ccccc2)CCc2ccccc2)cc(OC)c1OC | 1.2 | 10.4µM* | -7.3 | 11.7µM*
COc1ccc(Nc2oc(-c3ccc(Cl)cc3)nc2C#N)cc1 | 30.4* | 8.7% | 84.3* | 40.4%
CC1(C)Cc2nc(-c3ccccc3)nc(SCC(O)CO)c2CO1 (configuration not stated) | -1.7 | -6.7% | 7.1 | 10.4µM*
CC1=NN(C(N)=S)C(=O)C1N=Nc1ccc(O)cc1 (configuration not stated) | 23.6* | 48.5% | 32.4* | 22.7%
CCCn1c(SCC(=O)Nc2cc(Cl)ccc2Cl)n[nH]c1=O | -1.2 | ? | -1.5 | 1.17µM*
C/C(=C\c1ccccc1)C(=O)Nc1nccs1 | 48.9* | 244.2% | 152.0* | -0.2%
C/C(=N\NC(=O)c1ccc(Cn2cc(Br)cn2)o1)c1cccc(NC(=O)C(C)C)c1 | 19.9* | -15.0% | 8.6 | 11.7µM*
CCCOC(=O)c1ccc(S(N)(=O)=O)o1 | 1.1 | 8.7% | -10.0 | 7.38µM*
O=C(NCCCn1ccnc1)/C(=C\c1ccccc1Cl)NC(=O)c1ccccc1 | 0.7 | 0.7% | -3.5 | 27.9%
COc1ccc(/C=C/C(=O)CCC(=O)O)cc1 | 32.0* | 32.8% | 56.3* | 4.2%
O=C1NC(=O)/C(=C\c2ccc(Cl)nc2)S1 | 34.0* | 141.2% | 68.0* | 40.7%
COc1ccc(N(CC(=O)NC2CC3CCC2C3)S(=O)(=O)c2ccc(C)c([N+](=O)[O-])c2)cc1 (configuration not stated) | -4.6 | ? | -14.4 | 7.9%
CC(C)c1ncc([N+](=O)[O-])n1C | · | -2.2% | · | -0.1%
CCCOc1cc(C)c(S(=O)(=O)NC2CC(C)(C)NC(C)(C)C2)cc1C | -3.8 | ? | -3.0 | 89.0%
O=C(CCCCCN1C(=O)CCC1=O)Nc1ccc(Cl)c(C(F)(F)F)c1 | 14.4 | 47.4% | 26.5 | ·
Cc1ccc(NC(=O)CCNS(=O)(=O)c2ccc3c(c2)CCC(=O)N3)cc1F | -1.1 | 49.9% | 6.8 | 9.28µM*
COC1=C/C(=C/c2c(O)c(C#N)c3ccccn23)C=CC1=O | 56.0* | 143.1% | 72.9* | 162.3%
SMILES | Cycloheximide cs | Pf growth 48h | Shiga toxin inh | Pf growth 96h
COc1ccc(C2N(c3ccc4c(c3)OCCO4)C(=O)C2(F)F)cc1OC (configuration not stated) | 1.5 | 110.4% | -2.4 | 18.6%
Cc1c(Cc2ccccc2)c(=O)n2c([nH]c3ccccc32)c1C#N | 0.3 | ? | -8.3 | ?
O=C(Nc1ccccc1C(F)(F)F)c1cc(S(=O)(=O)N2CCOCC2)ccc1F | -1.6 | 10.5% | 13.6 | 0.928µM*
Cc1nnc(SCC(=O)NC2CCCCCC2)n1N | · | ? | · | -3.5%
CC1(C(=O)N2CCN(C(=O)c3ccco3)CC2)CC1(Br)Br (configuration not stated) | -1.1 | 25.1% | -33.2 | 4.4%
C=C(C)CN(CC)c1nc(N)c2c(N)nc3c(c2c1C#N)CC(=O)N3C12CC3CC(CC(C3)C1)C2 | -2.7 | · | -6.0 | 0.928µM*
O=C(CNC(=O)c1ccccc1F)Nc1ccccc1C(F)(F)F | -2.2 | 4.1% | -16.3 | 33.3%
O/N=C/c1ccnc(SCc2ccccc2)n1 | 31.3* | 356.2% | 64.3* | 285.7%
CCN(CC)S(=O)(=O)c1cccc(C(=O)Nc2cc(C)cc(C)c2)c1 | 16.7* | -17.5% | 39.2* | ?

From PubChem
